# Sampled rows, rich in hits. Any-hit rate of the full collection: about 21%.
# ELG1 DNA repair – blocks ELG1-dependent DNA repair in HEK293T cells; AID 504467; HEK293T ELG1-luciferase reporter, luminescence, 16 h; DNA damage induced by 5-fluorouridine; Potency, µM (top dose mostly 46.1 µM), for inactives: top-dose activity change, negative = inhibition, hits mostly inhibitors; hit rate 2.3% among 330,000; also: potency is read from the fitted curve at half-maximal effect; nearly all actives have a fitted effect of over 55% in size
#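 Reporter activity after DNA damage by 5-fluorouridine is monitored. Compound-treated cells incubate 16 hr at 37 °C, then ONE-Glo is added for 30 min before luminescence reading.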
# DT40 TDP1 CPT – growth inhibition of DT40 Tdp1-/-;hTDP1 cells with camptothecin (screen for TDP1 inhibitors) | chicken DT40 Tdp1-/-;hTDP1 cells + 20 nM CPT, ATP luminescence, 48 h | Potency, µM (top dose mostly 46.2 µM), for the others: at the highest dose activity change, negative = growth inhibition, usual class: inhibitors | hit rate 12% among 420,000; also: potency is read from the fitted curve at half-maximal effect; nearly all actives have a fitted effect of over 55% in size
#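 Chicken DT40 Tdp1-/- cells stably complemented with human TDP1 were seeded at 400 cells/well in medium containing 20 nM camptothecin, exposed to pin-transferred compounds, and grown at 37 °C for at least 48 hr. Viability was read as ATP luminescence.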
# RORgamma inh – blocks mouse ROR gamma transcriptional activity. P51450. Drosophila S2 Gal4-RORgamma UAS-luciferase reporter, 20 h. Potency, µM (highest dose often 53.6 µM), inactives show at the top dose activity change, negative = inhibition, most hits filed as inhibitors. hit rate 5.4% among 310,000. AID 2551; also: potency is read from the fitted curve at half-maximal effect; nearly all actives have a fitted effect of over 60% in size
# Target sequence (P51450 whole entry, looked up, the tested form may be a part): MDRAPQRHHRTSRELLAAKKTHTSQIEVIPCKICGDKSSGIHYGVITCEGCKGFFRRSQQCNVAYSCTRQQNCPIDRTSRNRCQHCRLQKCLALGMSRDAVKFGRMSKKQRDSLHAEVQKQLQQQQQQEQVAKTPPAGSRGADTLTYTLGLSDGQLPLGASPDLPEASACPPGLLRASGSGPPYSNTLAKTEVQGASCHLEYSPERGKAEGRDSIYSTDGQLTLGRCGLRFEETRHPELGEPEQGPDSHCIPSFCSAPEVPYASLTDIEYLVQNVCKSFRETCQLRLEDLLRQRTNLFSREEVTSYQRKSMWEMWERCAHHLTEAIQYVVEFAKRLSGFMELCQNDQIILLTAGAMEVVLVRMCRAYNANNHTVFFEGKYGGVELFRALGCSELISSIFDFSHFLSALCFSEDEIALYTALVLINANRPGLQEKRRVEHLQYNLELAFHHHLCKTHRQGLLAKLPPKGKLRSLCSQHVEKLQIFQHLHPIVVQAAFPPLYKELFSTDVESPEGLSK
#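 Stable Schneider cell line, Gal4 DNA-binding domain fused to ROR gamma, UAS-luciferase. Cmpd 1 hr RT → CuSO4 700 uM final → 20 hr RT → luciferase reagent 10 min → luminescence.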
# Gal4-VP16 FLuc – Gal4-VP16 reporter inhibition counter-screen; Drosophila S2 Gal4-VP16 UAS-luciferase, luminescence, 20 h; Potency, µM (highest dose often 53.6 µM), inactives show at the highest dose activity, negative = inhibition, usual class: inhibitors; hit rate 3.5% among 310,000; AID 2546;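 also: Gal4-VP16 expression switched on by copper sulfate through the metallothionein promoter; potency is read from the fitted curve at half-maximal effect; nearly all actives have a fitted effect of over 50% in size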
# TDP1 cell noCPT – qHTS for Inhibitors of human tyrosyl-DNA phosphodiesterase 1 (TDP1): qHTS in cells in absence of CPT. Potency, µM (top dose mostly 46.2 µM), inactives show top-dose activity change, negative = growth inhibition, usual class: inhibitors. DT40 Tdp1-/- hTDP1 cells, no CPT, ATP luminescence, 48 h. AID 686978, 2013. hit rate 15% among 420,000; also: potency is read from the fitted curve at half-maximal effect; nearly all actives have a fitted effect of over 55% in size
#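 A cellular qHTS used chicken DT40 cells lacking endogenous Tdp1 but carrying stably transfected human TDP1. Compounds were applied without camptothecin, and cell growth kinetics were judged by ATP-dependent luminescence after ≥48 hr.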
# IL1B secr inh – inhibitors of inflammasome signaling (IL-1 beta secretion). THP-1 LPS/ATP IL-1B secretion, AlphaLISA, 16 h; hits give low values. hit rate 4.7% among 360,000. activity change, % at 57.5 µM; in the data active = activity change below about -50%; inconclusive = mostly about -30% to -49%
#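 THP-1 cells pretreated 1 hr with compounds (up to 57.5 uM final), then stimulated with LPS (250 ng/mL final) plus ATP (1.25 mM final); secreted IL-1B measured by AlphaLISA after 16 hr, decreased signal indicating inhibition.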
# * hit, by the source's call; ? = inconclusive; nt = no result given; [ ] = remark or other dose. Unless noted, calls follow the shape of the dose curve; as a rule, active = well fitted curve in the direction sought with a large enough effect; inconclusive = small, poorly fitted or top-dose-only effect, or another doubt; inactive = no such curve, though single readings can be large; an effect the other way counts as inactive or inconclusive. % is scaled to controls: 0 for no effect and ±100 for the full control effect.
SMILES,ELG1 DNA repair,DT40 TDP1 CPT,RORgamma inh,Gal4-VP16 FLuc,TDP1 cell noCPT,IL1B secr inh
COc1ccc(CNC(=S)N/N=C(\C)c2ccc(OC)cc2)cc1,2.8%,11.6µM*,6.31µM*,5.01µM*,5.17µM*,31.1
CC(C)(C)c1cc(C(=S)N2CCCC2)cc(C(C)(C)C)c1O,9.3%,?,6.31µM*,5.01µM*,?,-15.1
CCC(=O)N1c2ccccc2C(N(C(C)=O)c2ccccc2)CC1C (stereo unspecified),?,-9.2%,-43.1%,-9.0%,?,133.9
Cc1ccc(/C=C/C2=NN(C)C(=O)CC2)cc1,?,-1.9%,?,-21.0%,?,-18.0
Cc1ccc(CN2CCCn3nc(C(=O)NCC(C)c4ccccc4)cc3C2=O)cc1 (stereo unspecified),nt,?,nt,nt,16.4µM*,nt
OC(COc1ccc2c(c1)CCC2)CN1CCN(c2ccccc2F)CC1 (stereo unspecified),-29.4%,-10.2%,29.3%,-11.7%,-8.6%,-52.6*
O=C(Nc1cccc(-c2nc3ncccc3o2)c1)c1ccc(-c2cccc(Cl)c2Cl)o1,nt,5.8µM*,nt,nt,6.51µM*,nt
O=C(O)C1CCCN1C(=O)C1CCN(S(=O)(=O)c2cccc(C(F)(F)F)c2)CC1 (stereo unspecified),9.3%,-2.0%,nt,nt,-4.9%,18.3
Cc1ccc(S(=O)(=O)N2CCN(C(=O)COC(=O)Cc3ccc(Cl)cc3)CC2)c(C)c1,6.7%,?,nt,nt,?,13.5
CC(C)c1ccc(O)c(NC(=O)c2ncn[nH]2)c1,23.7%,-26.4%,17.7%,9.3%,-23.6%,1.5
CCN(CC)S(=O)(=O)c1ccc(Cl)c(C(=O)NNC(=O)c2csc(N3CCOCC3)n2)c1,nt,-20.6%,nt,nt,0.3%,-16.5
Cn1c(CNC(=O)CSc2n[nH]c(-c3ccccc3)n2)nc2ccccc21,nt,8.0%,nt,nt,-1.2%,nt
COc1ccc2c(c1)C(SCC(=O)NCCc1ccc(Cl)cc1)CC(C)(C)O2 (stereo unspecified),-15.6%,16.4µM*,?,0.4%,?,-12.7
CCC(CC)c1nn2c(=O)cc(COc3ccc(NC(=O)c4cccc(Cl)c4)cc3)nc2s1,nt,-1.4%,nt,nt,-14.9%,nt
O=C(Nc1cccc(F)c1)N1CC2(CCN(C(=O)c3cccc(F)c3)CC2)C1,nt,-5.3%,-11.6%,7.6%,-23.9%,nt
CCN(Cc1cnn(C)c1)C(=O)c1cc(COc2ccc3c(c2)CCCC3)on1,-5.0%,16.4µM*,-21.8%,-4.1%,11.6µM*,-6.4
CC1C(c2ccccc2)OCCN1C(=S)Nc1ccc(S(=O)(=O)N2CCCCC2)cc1 (stereo unspecified),nt,-29.9%,nt,nt,?,-8.9
COc1cc(/C=C/[N+](=O)[O-])ccc1OCc1cccc(C(=O)O)c1,?,16.4µM*,7.08µM*,-21.4%[10 µM],16.4µM*,-96.8*
CCCCC(=O)NC(=S)Nc1cccc(Cl)c1N1CCCCC1,?,?,1.58µM*,5.01µM*,?,?
COc1ccc(NC2CCCN(C(=O)c3cn(C)c4ccccc34)C2)cc1 (stereo unspecified),-1.5%,-15.8%,-15.4%,5.9%,4.0%,-5.9
O=C(Nc1cc(S(=O)(=O)Nc2ccc(Cl)cc2)ccc1N1CCCCC1)c1ccc(F)cc1,?,20.6µM*,?,-26.1%,18.4µM*,-66.2*
Cc1cccc(C)c1NC(=O)C(c1ccccc1)n1c(-c2ccccc2)nc2ccccc21 (stereo unspecified),nt,?,nt,nt,?,-18.5
CCc1ccc(/C=N/NC(=O)c2ccccn2)cc1,?,-0.2%,10µM*,?,?,-27.6
Cc1ccc(-c2cc(=O)c3cc(F)ccc3[nH]2)cc1,25.3%,23.1µM*,15.9%,-2.5%,?,30.9
CCc1c(C(=O)Nc2ccncc2)csc1C,?,?,-0.6%[0.365 µM],nt,20.6µM*,13.1
SMILES,ELG1 DNA repair,DT40 TDP1 CPT,RORgamma inh,Gal4-VP16 FLuc,TDP1 cell noCPT,IL1B secr inh
O=C(NC1CCCC1)c1cnn2c(C(F)(F)F)cc(-c3ccc4c(c3)OCO4)nc12,4.11µM*,7.31µM*,16.3%,2.2%,16.4µM*,15.2
COc1cc(NC(=O)CSc2nc(-c3cccs3)cc(C(F)(F)F)n2)cc(OC)c1OC,nt,20.6µM*,nt,nt,?,nt
Cc1ccc(-c2nnc(N3CCC(C)CC3)c3ccccc23)cc1,-11.2%,13µM*,?,?,8.2µM*,-14.2
CCc1nn2c(=O)cc(CSCC(=O)Nc3ccccc3Cl)nc2s1,15.2%,14.2%,-15.2%,2.5%,10.3%,11.6
Cc1nn(S(=O)(=O)c2ccc(C(C)C)cc2)c(C)c1S(=O)(=O)N1CCCCCC1,nt,-4.5%,nt,nt,1.8%,nt
O=[N+]([O-])c1ccc(-c2cn3nc(-c4ccccc4)c(-c4ccccc4)nc3n2)cc1,7.2%,4.4%,-2.7%,3.4%,?,nt
O=C(Nc1ccccn1)c1cccc(S(=O)(=O)N2CCCc3ccccc32)c1,?,?,nt,nt,?,12.8
C#CCN1N=C(c2ccc(C)cc2)CSC1=O,nt,-0.3%,nt,nt,-1.8%,?
CCCN(CCC)S(=O)(=O)c1ccc(Cl)c(OC)c1,-9.0%,?,26.0%,-4.3%,13µM*,-15.8
Oc1ccc(Cl)cc1CNCC1CCCO1 (stereo unspecified),0.9%,?,-17.5%,19.9%,?,14.9
COc1ccc2c(c1)c(=O)c(C(=O)c1ccc(C)c(C)c1)cn2CC(=O)Nc1ccc2c(c1)OCCO2,nt,-22.7%,nt,nt,?,nt
COc1ccc(-c2cnc3c(NC(C)=O)cc(-c4cccc(NS(C)(=O)=O)c4)cn23)cc1OC,nt,20.6µM*,nt,nt,23.1µM*,-24.2
CN(C)c1ccc(/C=C/C=C2/SC(=S)N(c3ccccc3)C2=O)cc1,?,18.4µM*,-27.7%,-2.9%,8.2µM*,?
O=c1[nH]c(=O)n2ncnc2[nH]1,nt,-14.4%,nt,nt,-15.9%,-13.8
COc1ccc(S(N)(=O)=O)cc1C(=O)N1CCCC1,4.2%,0.7%,-3.1%,-6.8%[10 µM],3.8%,-9.5
CSc1cccc(NC(=O)CC(c2ccc(F)cc2)N2Cc3ccccc3C2=O)c1 (stereo unspecified),nt,23.1µM*,nt,nt,20.6µM*,nt
CCn1c(SCc2cccc(OC)c2)nc2ccccc2c1=O,2.0%,10.3µM*,-34.4%,10.4%,20.6µM*,24.9
